Measured values: PubChem BioAssay AID1159580 (chemical genetic matrix, 2015)
Values joined by “and” are separate entries in the source; they are usually repeats but may differ in a detail not shown here. Identical values can stand only once. Among all 5,500 compounds or so, about 2,000 (36%) were called active. About 18% were inconclusive and are not listed. Cut-off read from the data, not from the text of the source: active = normalized growth mostly below about 0.91 (no sharp cut-off); inconclusive = no clear call, values can overlap the other calls; inactive = mostly above about 0.92. The list shows a part of the results.

Assay: chemical genetic growth profiling, strain panel (AID 1159580);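 note: tested at 20 µM; growth read once vehicle control cultures reached saturation at 30 °C; 1 = growth at the plate median or of vehicle wells; lower values mean less growth of the strain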
Conditions: S. cerevisiae deletion strains, growth OD

Measured: normalized growth

CC1(C)C(=O)[C@@H]2C[C@@]3(O)C4=CC(=O)O[C@@H](c5ccoc5)[C@]4(C)CCC3[C@@](C)(C2=O)[C@H]1CC(=O)O (stereo partly specified)
inactive: locus YAL021C, strain ccr4, stronger effect = lower value 0.988 | locus YAL026C, strain drs2, stronger effect = lower value 1.02 | locus YAL030W, strain snc1, stronger effect = lower value 0.997 | locus YBL061C, strain skt5, stronger effect = lower value 1.01 | locus YBR009C, strain hhf1, stronger effect = lower value 1 | locus YBR021W, strain FUR4, stronger effect = lower value 1 | locus YBR023C, strain chs3, stronger effect = lower value 1.01 | locus YBR171W, strain sec66, stronger effect = lower value 1.01 | locus YBR229C, strain ROT2, stronger effect = lower value 1.01 | locus YBR231C, strain swc5, stronger effect = lower value 1.01 | locus YBR279W, strain paf1, stronger effect = lower value 1.01 | locus YCL011C, strain gbp2, stronger effect = lower value 1.02 | locus YCL016C, strain dcc1, stronger effect = lower value 1.01 | locus YCL029C, strain bik1, stronger effect = lower value 0.995 | locus YCL061C, strain MRC1, stronger effect = lower value 1 | locus YCL069W, strain vba3, stronger effect = lower value 1.01 | locus YCR088W, strain abp1, stronger effect = lower value 1 | locus YDL005C, strain med2, stronger effect = lower value 0.996 | locus YDL035C, strain GPR1, stronger effect = lower value 1.03 | locus YDL040C, strain nat1, stronger effect = lower value 0.991 | locus YDL074C, strain BRE1, stronger effect = lower value 1.02 | locus YDL101C, strain DUN1, stronger effect = lower value 1.01 | locus YDL185W, strain tfp1, stronger effect = lower value 0.995 | locus YDL192W, strain arf1, stronger effect = lower value 1 | locus YDR001C, strain nth1, stronger effect = lower value 1.01 | locus YDR069C, strain doa4, stronger effect = lower value 1.02 | locus YDR101C, strain arx1, stronger effect = lower value 0.993 | locus YDR137W, strain rgp1, stronger effect = lower value 1.04 | locus YDR150W, strain NUM1, stronger effect = lower value 1.01 | locus YDR159W, strain sac3, stronger effect = lower value 1.01 | locus YDR162C, strain NBP2, stronger effect = lower value 1.03 | locus YDR195W, strain ref2 0.972 | locus YDR297W, strain sur2, stronger effect = lower value 1.01 | locus YDR318W, strain mcm21, stronger effect = lower value 0.996 | locus YDR334W, strain swr1, stronger effect = lower value 1.01 | locus YDR335W, strain msn5, stronger effect = lower value 1.01 | locus YDR388W, stronger effect = lower value 0.967 | locus YDR392W, strain spt3, stronger effect = lower value 1.01 | locus YDR502C, strain sam2, stronger effect = lower value 0.991 | locus YEL003W, strain gim4, stronger effect = lower value 1.03 | locus YEL037C, strain rad23, stronger effect = lower value 1.01 | locus YEL061C, strain CIN8 (second series), stronger effect = lower value 1.02 | locus YEL061C, strain CIN8, stronger effect = lower value 1 | locus YER015W, strain faa2, stronger effect = lower value 1 | locus YER016W, strain bim1, stronger effect = lower value 1 | locus YER110C, stronger effect = lower value 0.984 | locus YER111C, strain swi4, stronger effect = lower value 1.01 | locus YER155C, strain BEM2 (second series), stronger effect = lower value 1.02 | locus YER155C, strain BEM2, stronger effect = lower value 1 | locus YER167W, strain BCK2, stronger effect = lower value 1 | locus YFR010W, strain ubp6, stronger effect = lower value 1.01 | locus YGL078C, strain dbp3, stronger effect = lower value 0.996 | locus YGL086W, strain mad1, stronger effect = lower value 1.01 | locus YGL167C, strain pmr1, stronger effect = lower value 1 | locus YGL173C, strain kem1, stronger effect = lower value 1.01 | locus YGL227W, strain vid30, stronger effect = lower value 0.998 | locus YGL240W, strain doc1, stronger effect = lower value 1.01 | locus YGL248W, strain PDE1, stronger effect = lower value 1 | locus YGL253W, strain hxk2, stronger effect = lower value 1.01 | locus YGR135W, strain pre9, stronger effect = lower value 0.997 | locus YGR252W, strain gcn5, stronger effect = lower value 1 | locus YHR013C, strain ard1, stronger effect = lower value 1.02 | locus YHR027C, strain rpn1, stronger effect = lower value 0.993 | locus YHR030C, strain SLT2, stronger effect = lower value 0.98 | locus YHR079C, strain IRE1 (second series), stronger effect = lower value 0.996 | locus YHR079C, strain IRE1, stronger effect = lower value 0.956 | locus YHR094C, strain hxt1, stronger effect = lower value 0.981 | locus YHR129C, strain ARP1, stronger effect = lower value 1 | locus YHR142W, strain chs7, stronger effect = lower value 1.02 | locus YHR200W, strain rpn10, stronger effect = lower value 0.988 | locus YIL066C, strain RNR3, stronger effect = lower value 1 | locus YIL073C, strain SPO22, stronger effect = lower value 1.05 | locus YIL125W, strain kgd1, stronger effect = lower value 0.994 | locus YIR030C, strain dcg1, stronger effect = lower value 0.993 | locus YJL092W, strain hpr5, stronger effect = lower value 1.01 | locus YJL095W, strain BCK1 (second series), stronger effect = lower value 1 | locus YJL095W, strain BCK1, stronger effect = lower value 1.02 and 0.973 | locus YJL115W, strain asf1, stronger effect = lower value 1.02 | locus YJL129C, strain trk1, stronger effect = lower value 0.998 | locus YJL134W, strain LCB3, stronger effect = lower value 1 | locus YJL154C, strain vps35, stronger effect = lower value 1 | locus YJL164C, strain tpk1, stronger effect = lower value 1.01 | locus YJL166W, strain qcr8, stronger effect = lower value 1.02 | locus YJL168C, strain set2, stronger effect = lower value 0.994 | locus YJL187C, strain SWE1 (second series), stronger effect = lower value 1.01 | locus YJL187C, strain SWE1, stronger effect = lower value 1.03
